Assay outcomes: PubChem, Broad Institute
Myc binder: binders of human c-Myc; calls only; 17,000 compounds, 1.5% hits; P01106; small molecule microarray, His-c-Myc binding, anti-His fluorescence;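 active = spot fluorescence over background with P-value below 7% in all four replicate spots, showing protein binding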;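 also: score is binary with 100 for all four spots passing and 0 otherwise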
mut p53 SMM: binds human mutant p53 on microarray; small molecule microarray binding, anti-GST fluorescence; calls only; 17,000 compounds, 0.4% hits; AID 624136;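 active = compounds whose four printed spots each glow above background more than chance allows, each with a p-value under 7%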
NFkB binder: binders of human NF-kappa-B p105; P19838; Small molecule microarray, anti-His fluorescence binding; calls only; 17,000 compounds, 1.3% hits; AID 624139;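 active = spot fluorescence over background significantly raised, with a chance value under 7% in all four replicate spots of the compound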;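 also: probe protein is his-tagged human p50 processed subunit at 1 µg/ml; raw spot fluorescence signals with no normalization applied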
p53 PUMA act: re-activators of the mutant p53 pathway; AID 624151; activation, % at 9.98 µM; SW480 PUMA-promoter luciferase, p53 mutant reactivation; 28,000 compounds, 1.5% hits; in the data active = activation above about 52%
STAT3 SMM: STAT3 (human) binding; AID 624138; 17,000 compounds, 0.2% hits; Small molecule microarray, His-STAT3 binding, anti-His fluorescence; P40763; calls only;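 active = compounds whose four printed spots each show fluorescence over background unusually high for their array block, chance value under 7%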
Starred values were filed as active, the others as inactive; i = inactive; u = inconclusive; x = no result shown; + = active, no number. Only some compounds are listed: those with a hit (about 2.6% of all), similar ones and a draw of the others.

SMILES	Myc binder	mut p53 SMM	NFkB binder	p53 PUMA act	STAT3 SMM
Cc1ccc(C)c(NC(=O)CN(c2ccc(C)c(Cl)c2)S(C)(=O)=O)c1	x	x	x	2.5	x
Cc1ccc(OCC(=O)Nc2cccc(C(=O)O)c2C)cc1	x	x	x	66.3*	x
O=C(CCN1C(=O)c2ccccc2C1=O)Nc1ccc(-c2nc3ccccc3o2)cc1	x	x	x	33.8	x
COC(=O)c1ccc(C(=O)OC)c(NC(=O)CN2C(=O)c3cccc4cccc2c34)c1	x	x	x	0.1	x
C[C@@H]1CCCCO[C@@H](CN(C)Cc2ccccc2)[C@H](C)CN([C@H](C)CO)C(=O)c2cc(NC(=O)Nc3ccc4c(c3)OCO4)ccc2O1	i	i	+	-25.0	i
O=C(CCN1C(=O)C2C3C=CC(C4CC34)C2C1=O)Nc1ccc(Br)cc1Cl (stereo not drawn)	x	x	x	22.5	x
Cc1[nH]c2ccccc2c1C(=O)CSc1ncn[nH]1	x	x	x	4.6	x
COc1ccc2[nH]cc(CCNC(N)=O)c2c1	x	x	x	6.2	x
O=C(O)C1=C[C@H](c2ccc(C(F)(F)F)cc2)C[C@H](OCCCCO)O1	i	i	i	x	+
COc1ccc(S(=O)(=O)N(C)CC(=O)Nc2ccc3c(c2)OCCO3)cc1Cl	x	x	x	-8.5	x
CC1(C)CC[C@]2(C(=O)O[C@@H]3O[C@H](CO)[C@@H](O)[C@H](O)[C@H]3O)CC[C@]3(C)C(=CCC4[C@@]5(C)CC[C@H](O[C@@H]6OC[C@H](O)[C@H](O)[C@H]6O[C@@H]6O[C@H](CO)[C@@H](O)[C@H](O)[C@H]6O[C@@H]6OC[C@H](O)[C@H](O)[C@H]6O)[C@@](C)(CO)C5CC[C@]43C)C2C1 (stereo partly drawn)	i	i	+	15.0	i
O=C(COc1ccccc1)Nc1ccc2oc(-c3ccccc3)nc2c1	i	i	i	68.5*	i
Cc1ccc2c(CC(=O)Nc3cccc([N+](=O)[O-])c3)coc2c1C	x	x	x	69.0*	x
Cc1ccc(-c2noc(CSc3nc(C)c(C)c(=O)[nH]3)n2)cc1	i	i	i	2.0	i
C[C@H]1CCCCO[C@@H](CN(C)C(=O)Nc2cccc3ccccc23)[C@@H](C)CN([C@@H](C)CO)C(=O)c2cc(NC(=O)c3ccncc3)ccc2O1	i	i	i	-20.0	i
CC(Oc1ccc(Br)cc1)c1nc(-c2ccccn2)no1 (stereo not drawn)	x	x	x	60.3*	x
CC(=O)Nc1ccc(C(=O)CSc2nc3ccccc3o2)cc1	i	i	i	56.3*	i
Cc1cc(C)nc(Nc2n[nH]c(COc3ccccc3)n2)n1	i	i	i	u	i
CCOc1c(S(=O)(=O)NCc2ccco2)ccc(Cl)c1Cl	x	x	x	-16.2	x
COc1cc(OC)nc(NC(=O)CSc2nc3ccccc3o2)n1	i	i	i	-16.5	i
CCOc1ccc(-c2nc(C#N)c(NCCCN(CC)CC)o2)cc1	x	x	x	18.0	x
Cc1ccc2c(c1O)C(=O)c1ccc(O[C@@H]3O[C@H](CO[C@@H]4OC[C@@H](O)[C@H](O)[C@H]4O)[C@@H](O)[C@H](O)[C@H]3O)cc1C2=O	i	i	i	1.7	i
O=C(COc1ccc([N+](=O)[O-])cc1)Nc1cccc(O)c1	x	x	x	117.1*	x
COc1cc(OC)c(OC)cc1CN1CCN(Cc2ccccn2)CC1	+	i	i	0.0	i
Cc1ccc(S(=O)(=O)NC(=O)COc2cccc3ccccc23)c(C)c1	+	i	i	-16.9	i
Cc1ccc(NC(=O)COc2cc(C)c(Br)c(C)c2)c([N+](=O)[O-])c1	x	x	x	10.7	x
